Measured values published in PubChem BioAssay (NCATS).
Results filed as inconclusive are left out. Activity calls are given as the source filed them. Calls follow the shape of the dose curve; as a rule, active = well fitted curve in the direction sought with a large enough effect; inconclusive = small, poorly fitted or top-dose-only effect, or another doubt; inactive = no such curve, though single readings can be large; an effect the other way counts as inactive or inconclusive.

Experiments:
[1] = target: Cellular tumor antigen p53 (Homo sapiens) (UniProt P04637); assay: Primary qHTS for small molecule compounds that upregulate eGFP-tagged delta133p53alpha (in N-terminal) cells. (AID 2060322); settings: NCI-H358 eGFP-delta133p53alpha fluorescence, 24 h; activation: active compounds read high;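 also: 0% = DMSO vehicle and 100% = reference activator; nearly all actives have a fitted effect of over 75% in size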
Chain of Cellular tumor antigen p53 (Homo sapiens) (P04637 whole entry, looked up): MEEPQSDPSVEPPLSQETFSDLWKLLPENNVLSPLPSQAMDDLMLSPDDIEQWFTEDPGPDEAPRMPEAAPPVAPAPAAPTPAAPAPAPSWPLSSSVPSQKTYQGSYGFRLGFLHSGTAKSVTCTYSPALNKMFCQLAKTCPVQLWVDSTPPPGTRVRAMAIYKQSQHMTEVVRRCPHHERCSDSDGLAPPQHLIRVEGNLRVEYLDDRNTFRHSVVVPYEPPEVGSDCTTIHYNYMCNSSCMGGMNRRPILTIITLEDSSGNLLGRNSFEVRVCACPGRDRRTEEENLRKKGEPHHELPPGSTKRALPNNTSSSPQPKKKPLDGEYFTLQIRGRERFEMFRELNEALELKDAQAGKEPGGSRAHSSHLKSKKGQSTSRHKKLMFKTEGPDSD
Outline: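 NCI-H358 cells pre-induced 24 h with 10 ng/ml doxycycline to express N-terminal eGFP-delta133p53alpha, then dosed 24 h at 37C without doxycycline; fixed, Hoechst-stained, GFP intensity by laser scanning cytometry, normalized to DMSO (0%) and 57.5 uM 5-azacytidine (100%).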

[2] = target: Aldehyde dehydrogenase, mitochondrial (Homo sapiens) (UniProt P05091); assay: qHTS for Inhibitors of the Aldehyde Dehydrogenase Family (ALDH2) Primary screen (AID 2061308); settings: ALDH2 enzyme inhibition qHTS, 1536-well; series mostly up to 56 µM;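 also: plate controls were vehicle for no effect and reference inhibitor for full effect; nearly all actives have a fitted effect of over 55% in size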
[3] = target: Retinaldehyde dehydrogenase 3 (Homo sapiens) (UniProt P47895); assay: qHTS for Inhibitors of the Aldehyde Dehydrogenase Family (ALDH1A3) Primary screen (AID 2061315); settings: ALDH inhibition qHTS; series mostly up to 56 µM;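 also: plate controls were DMSO vehicle for no effect and reference inhibitor for full effect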

CC(C)c1ccc2c(c1)C(=O)CC1C(C)(C(=O)O)CCCC21C (stereo not drawn)
inactive: activation [1] 3.57% | Potency [2] | Potency [3]

CCCCn1c(-c2ccccc2)nc(-c2ccccc2)c1CN(Cc1ccc2c(c1)OCO2)Cc1ccc2c(c1)OCO2
inactive: activation [1] -10% | Potency [2] | Potency [3]

O=C(OC1C[C@H]2CC[C@@H](C1)[N+]21CCCC1)C(O)(c1ccccc1)c1ccccc1 (stereo partly drawn)
inactive: activation [1] 5.18% | Potency [2] | Potency [3]

CC(C)C1=CC2C(CC[C@]2(C)O)[C@](C)(O)CC1 (stereo partly drawn)
inactive: activation [1] -6.25% | Potency [2] | Potency [3]

O=C(O[C@@H]1O[C@H](CO)[C@@H](O)[C@H](O)[C@H]1O)c1ccccc1
inactive: activation [1] -9.82% | Potency [2] | Potency [3]

C=C[C@@H]1[C@H](O[C@@H]2O[C@H](CO)[C@@H](O)[C@H](O)[C@H]2O)OC=C(C(=O)O)[C@H]1CCOC(=O)/C=C/c1ccc(O)c(O)c1
inactive: activation [1] -7.63% | Potency [2] | Potency [3]

CC(C)(C)c1ccc(S(=O)(=O)Nc2ccc(Cl)cc2C(=O)c2cc[n+]([O-])cc2)cc1
inactive: activation [1] -16.3% | Potency [2] | Potency [3]

COC1C(CO)OC(n2cnc3c(=O)[nH]cnc32)C1O (stereo not drawn)
inactive: activation [1] -12.2% | Potency [2] | Potency [3]

CCC(=O)O[C@]1(C(=O)CCl)[C@@H](C)C[C@H]2[C@@H]3C[C@H](F)C4=CC(=O)C=C[C@]4(C)[C@@]3(F)[C@@H](O)C[C@@]21C
inactive: activation [1] 17.9% | Potency [2] | Potency [3]

CC(=O)OC1CC(O)(C(C)C)C2C(OC(=O)c3ccc(O)cc3)C=C(C)C(=O)CC12C (stereo not drawn)
inactive: activation [1] 29.8% | Potency [2] | Potency [3]

C=C1C(=O)OC[C@H]2C(C(=O)O)=CC3CC(C)(C)C[C@@]132 (stereo partly drawn)
inactive: activation [1] 13.4% | Potency [2] | Potency [3]

CC(=O)O[C@@H]1[C@@H](O)[C@H](O[C@@H]2[C@@H](O)[C@@H](O)[C@H](O[C@H]3[C@H](O[C@H]4[C@H](O[C@H]5CC[C@@]6(C)C(CC[C@]7(C)C6CC=C6[C@@H]8CC(C)(C)CC[C@]8(C(=O)O)CC[C@]67C)[C@]5(C)CO)O[C@H](CO)[C@@H](O)[C@@H]4O)OC[C@@H](O)[C@@H]3O)O[C@H]2C)OC[C@H]1O (stereo partly drawn)
inactive: activation [1] -3.05% | Potency [2] | Potency [3]

CC(=O)N[C@H]1[C@H](O[C@H]2CC[C@@]3(C)C(CC[C@]4(C)C3CC=C3[C@@H]5CC(C)(C)CC[C@]5(C(=O)OC5OCC(O)C(O)C5O)CC[C@]34C)C2(C)C)O[C@H](COC2OC(C)C(O)C(OC3OC(C)C(O)C(O)C3O)C2O)[C@@H](O)[C@@H]1O (stereo partly drawn)
inactive: activation [1] -26% | Potency [2] | Potency [3]

C=C1CCC2C(C)(C)CCCC2(C)C1CC/C(C)=C\CO (stereo not drawn)
inactive: activation [1] -12.5% | Potency [2] | Potency [3]

C[C@@H]1O[C@@H](O[C@H]2[C@@H]3C=CO[C@@H](O[C@@H]4O[C@H](CO)[C@@H](O)[C@H](O)[C@H]4O)[C@@H]3[C@@]3(CO)O[C@@H]23)[C@H](O)[C@H](O)[C@H]1OC(=O)/C=C/c1ccc(O)cc1
inactive: activation [1] -25.2% | Potency [2] | Potency [3]

CC1CC(O)C2(OC1=O)OC1C(O)C3C4CCC5CC(OC6OC(CO)C(O)C(O)C6OC6OC(C)C(O)C(O)C6O)CCC5(C)C4CCC3(C)C1C2C (stereo not drawn)
inactive: activation [1] -0.893% | Potency [2] | Potency [3]

C=C1C(OC(C)=O)CCC2(C)CCC(C(C)(C)O)CC12 (stereo not drawn)
inactive: activation [1] -3.05% | Potency [2] | Potency [3]

C=C(C(=O)OC)[C@]12O[C@@](C)(CC[C@@]3(O)/C(=C\C)C(=O)O[C@]3(C)C[C@@H]1OC(=O)C(CO)CN1CCCC1C(=O)O)CC2=O (stereo partly drawn)
inactive: activation [1] -18.8% | Potency [2] | Potency [3]

C[C@@H]1CC2OC(=O)C3=C2C(CCC3O)[C@@]12C[C@@H](c1ccoc1)OC2=O (stereo partly drawn)
inactive: activation [1] -8.4% | Potency [2] | Potency [3]

CC1OC(OC2C(CO)OC(OCC3OC(OC(=O)C45CCC(C)(C)CC4C4=CCC6C7(C)CCC(OC8OC(C(=O)O)C(O)C(OC9OC(CO)C(O)C(O)C9O)C8O)C(C)(C)C7CCC6(C)C4(C)CC5)C(O)C(O)C3O)C(O)C2O)C(O)C(O)C1O (stereo not drawn)
inactive: activation [1] 18.3% | activity change, negative = inhibition [2] -0.0745% [at 11.2 µM] | activity change, negative = inhibition [3] -5.8% [at 11.2 µM]

CC(C)/C=C1/NC(=O)C(C(C)C)n2c1nc1c(O)cccc1c2=O (stereo not drawn)
inactive: activation [1] -14.5% | Potency [2] | Potency [3]
